According to PubChem BioAssay (NCATS):
A number with no mark means an inactive call. Inconclusive results are not listed. Active and inactive are the calls of the source. Unless noted, calls follow the shape of the dose curve; as a rule, active = well fitted curve in either direction with a large enough effect (not every such curve was filed as active); inconclusive = small, poorly fitted or top-dose-only effect, or another doubt; inactive = flat fitted curve, though single readings scatter.

Assays:
[1] = biological target: Lysosomal acid glucosylceramidase (Homo sapiens) (UniProt P04062); assay: Glucocerebrosidase-p2 (AID 348; in the data active = potency below about 10 µM; also: potency is read from the fitted curve at half-maximal effect); conditions: purified GBA, blue fluorogenic substrate, 40 min
Chain of Lysosomal acid glucosylceramidase (Homo sapiens) (P04062 whole entry, looked up): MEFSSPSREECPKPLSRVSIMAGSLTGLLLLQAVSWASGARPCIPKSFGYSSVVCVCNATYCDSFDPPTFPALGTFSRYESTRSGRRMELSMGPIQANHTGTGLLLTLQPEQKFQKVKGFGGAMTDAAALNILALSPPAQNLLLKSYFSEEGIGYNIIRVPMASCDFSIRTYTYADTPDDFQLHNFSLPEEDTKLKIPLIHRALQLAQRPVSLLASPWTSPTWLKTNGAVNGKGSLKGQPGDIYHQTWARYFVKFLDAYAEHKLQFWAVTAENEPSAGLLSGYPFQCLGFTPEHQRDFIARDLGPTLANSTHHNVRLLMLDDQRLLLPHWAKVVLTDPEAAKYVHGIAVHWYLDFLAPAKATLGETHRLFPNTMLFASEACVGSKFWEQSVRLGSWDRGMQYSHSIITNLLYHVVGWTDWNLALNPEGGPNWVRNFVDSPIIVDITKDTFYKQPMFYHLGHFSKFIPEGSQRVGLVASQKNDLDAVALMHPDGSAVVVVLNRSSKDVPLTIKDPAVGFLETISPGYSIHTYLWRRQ
Procedure, shortened: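 Compounds titrated from 0.6 nM upwards against 0.2 nM enzyme in pH 5.9 citric acid/KH2PO4, taurocholate, tween-20; blue fluorogenic substrate 80 uM, 40 min room temperature, stopped and read Ex 365/Em 440 for AC50.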

[2] = AP1 Signaling Pathway (AID 357); conditions: ME-180 AP-1-bla reporter, EGF-induced, beta-lactamase ratio, 5 h; at 7.69 µM (top of the series) unless noted;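 also: ME-180 reporter cells stimulated with EGF at its EC50 level; % is scaled to controls: 0 for no effect and ±100 for the full control effect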
Procedure, shortened: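 Beta-lactamase reporter under AP-1 response element, ME-180 background. Stimulus: EC50 EGF. Compound exposure 5 h, 37 °C. Detection: CCF4, 2.5 h RT, 460/530 nm. Values: AC50 from titration.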

[3] = biological target: Cytochrome P450 1A2 (Homo sapiens) (UniProt P05177); assay: p450-cyp1a2 (AID 410; calls by dose curve; also: potency is read from the fitted curve at half-maximal effect;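 as to activity change, negative = inhibition: -100% = full effect of reference inhibitor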); conditions: recombinant CYP1A2, luciferin-ME demethylation, luminescence; series mostly up to 11.4 µM
Chain of Cytochrome P450 1A2 (Homo sapiens) (P05177 whole entry, looked up): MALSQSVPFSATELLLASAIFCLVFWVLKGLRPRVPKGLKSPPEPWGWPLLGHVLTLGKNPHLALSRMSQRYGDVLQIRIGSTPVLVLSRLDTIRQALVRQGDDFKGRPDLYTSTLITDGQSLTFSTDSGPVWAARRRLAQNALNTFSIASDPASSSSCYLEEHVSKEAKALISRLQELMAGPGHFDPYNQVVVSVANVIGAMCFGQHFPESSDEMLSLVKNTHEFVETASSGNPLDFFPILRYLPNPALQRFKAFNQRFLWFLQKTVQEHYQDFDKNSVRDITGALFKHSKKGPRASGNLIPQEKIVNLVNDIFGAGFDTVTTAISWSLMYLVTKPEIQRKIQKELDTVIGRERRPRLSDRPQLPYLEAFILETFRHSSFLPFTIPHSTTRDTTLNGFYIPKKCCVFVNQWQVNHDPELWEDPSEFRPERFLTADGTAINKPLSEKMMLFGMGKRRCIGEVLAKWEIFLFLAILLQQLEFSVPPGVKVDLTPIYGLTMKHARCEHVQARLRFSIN
Procedure, shortened: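 Inhibition was calculated relative to 57 uM furafylline (full inhibition). The reaction used human CYP1A2 at 20nM with Luciferin-ME at its Km, 100uM, driven by an NADPH-regenerating system for 60 min at room temperature.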

[4] = Stat Signaling Pathway (AID 446); conditions: ME-180 SIE beta-lactamase reporter, IL-6 stimulated, 5 h; at 7.69 µM (top of the series) unless noted;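 also: ME-180 cervical cancer cells given 40 pM IL-6 alongside compound; SIE-controlled beta-lactamase reporter measured as 460/530 nm FRET emission ratio; % is scaled to controls: 0 for no effect and ±100 for the full control effect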
Procedure, shortened: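 ME-180 SIE-bla cells; overnight plating; cpd + IL-6 40 pM, 5 h, 37 C; LiveBLAzer 2.5 h RT; 460/530 nm emission ratio. Normalized to 300 pM IL-6 and 125 nM JAK inhibitor controls.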

[5] = biological target: Glucocorticoid receptor (Homo sapiens) (UniProt P04150); assay: GR-GFP Redistribution (AID 450;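 active = compounds whose dose series gives a full or clear partial fitted curve of increased nuclear translocation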; also: potency is read from the fitted curve at half-maximal effect); conditions: U2OS GR-GFP nuclear translocation, laser cytometry, 2 h
Chain of Glucocorticoid receptor (Homo sapiens) (P04150 whole entry, looked up, the tested form may be a part): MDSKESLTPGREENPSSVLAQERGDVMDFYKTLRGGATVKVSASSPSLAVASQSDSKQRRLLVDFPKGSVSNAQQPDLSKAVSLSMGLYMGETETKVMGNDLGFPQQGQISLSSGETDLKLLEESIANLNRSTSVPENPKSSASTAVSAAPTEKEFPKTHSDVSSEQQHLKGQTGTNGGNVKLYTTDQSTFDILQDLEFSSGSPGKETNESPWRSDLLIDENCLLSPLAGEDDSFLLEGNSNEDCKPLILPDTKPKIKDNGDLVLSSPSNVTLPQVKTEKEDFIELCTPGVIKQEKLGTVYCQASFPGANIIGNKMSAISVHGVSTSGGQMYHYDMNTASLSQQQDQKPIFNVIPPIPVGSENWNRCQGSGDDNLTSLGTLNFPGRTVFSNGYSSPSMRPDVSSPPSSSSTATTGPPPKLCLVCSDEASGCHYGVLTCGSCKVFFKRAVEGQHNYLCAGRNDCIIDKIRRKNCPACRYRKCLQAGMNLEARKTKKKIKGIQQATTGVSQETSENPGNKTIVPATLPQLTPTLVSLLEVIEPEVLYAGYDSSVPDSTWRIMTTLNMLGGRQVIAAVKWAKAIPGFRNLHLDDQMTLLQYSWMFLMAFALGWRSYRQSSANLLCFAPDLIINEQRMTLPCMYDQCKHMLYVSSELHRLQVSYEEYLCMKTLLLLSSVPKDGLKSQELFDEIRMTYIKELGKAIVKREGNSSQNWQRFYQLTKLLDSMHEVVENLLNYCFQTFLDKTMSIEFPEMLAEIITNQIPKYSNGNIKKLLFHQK

[6] = biological target: Glucocorticoid receptor (Homo sapiens) (UniProt P04150); assay: GR-EFC Redistribution (AID 451; calls by dose curve; also: potency is read from the fitted curve at half-maximal effect); conditions: CHO-K1 GR-EFC translocation, beta-gal luminescence, 2 h
Procedure, shortened: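 CHO-K1 cells stably expressing nuclear-localized β-gal enzyme acceptor and GR fused C-terminally to the enzyme donor fragment; ligand-driven nuclear translocation restores β-gal by complementation. Compounds titrated up to 46 uM final, 2 h at 37 °C; luminescence read.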

[7] = biological target: Mitogen-activated protein kinase 10 (Mus musculus) (UniProt Q61831); assay: JNK3 AlphaScreen Assay (AID 530); conditions: JNK3 lysate, c-Jun phosphorylation; series mostly up to 11.4 µM;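 also: kinase came from lysate of stimulated human HepG2 cells; signal reports phosphorylation of biotinylated GST-cJun 1-79 at Ser73 with 10 µM ATP; % is scaled to controls: 0 for no effect and ±100 for the full control effect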
Procedure, shortened: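 JNK3 came from HepG2 lysates pre-activated with IL-1beta and TNF-alpha and phosphorylated biotinylated GST-cJun (1-79) at 10 uM ATP, pH 7.6, room temperature. Compounds were titrated. AlphaScreen signal used anti-phospho-cJun (Ser73) antibody.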

[8] = biological target: 3',5'-cyclic-AMP phosphodiesterase 4B (Homo sapiens) (UniProt Q07343); assay: qHTS Assay for Inhibitors of PDE-IV (AID 607; active = well fitted activation curve with a large enough effect in the main read-out, with a control signal flat, not every such curve was filed as active; also: % of control where 0% means no effect); conditions: HEK293 ACTOne CNG channel cells, membrane potential fluorescence; series mostly up to 22.9 µM
Chain of 3',5'-cyclic-AMP phosphodiesterase 4B (Homo sapiens) (Q07343 whole entry, looked up): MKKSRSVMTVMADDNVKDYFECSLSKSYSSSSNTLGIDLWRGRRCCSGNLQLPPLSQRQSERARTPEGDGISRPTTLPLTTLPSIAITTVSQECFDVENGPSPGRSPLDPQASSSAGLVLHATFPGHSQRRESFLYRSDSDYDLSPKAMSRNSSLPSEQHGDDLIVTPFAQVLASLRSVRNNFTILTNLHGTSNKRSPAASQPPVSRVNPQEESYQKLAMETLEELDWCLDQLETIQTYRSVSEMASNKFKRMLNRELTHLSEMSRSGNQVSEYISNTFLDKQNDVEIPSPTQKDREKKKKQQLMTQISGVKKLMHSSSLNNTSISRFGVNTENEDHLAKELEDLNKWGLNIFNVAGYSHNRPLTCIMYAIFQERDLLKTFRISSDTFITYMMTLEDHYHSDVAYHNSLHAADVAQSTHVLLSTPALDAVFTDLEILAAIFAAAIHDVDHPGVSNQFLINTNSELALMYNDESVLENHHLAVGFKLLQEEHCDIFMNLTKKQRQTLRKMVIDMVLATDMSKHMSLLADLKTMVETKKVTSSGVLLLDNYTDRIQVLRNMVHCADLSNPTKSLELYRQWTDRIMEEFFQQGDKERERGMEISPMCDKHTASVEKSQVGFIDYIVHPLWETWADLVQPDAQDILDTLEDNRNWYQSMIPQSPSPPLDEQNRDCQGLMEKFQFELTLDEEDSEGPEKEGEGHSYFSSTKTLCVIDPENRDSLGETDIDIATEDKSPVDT
Procedure, shortened: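 ACTOne HEK293 cells carry a modified cAMP-gated CNG channel and express endogenous PDE4; plated 1000 cells/well, compounds up to 22.9 uM final. Membrane-potential dye fluorescence (ex 535/em 590) was read; parental cells received 10 uM forskolin + 100 uM RO 20-1724.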

[9] = biological target: Cytochrome P450 2C19 (Homo sapiens) (UniProt P33261); assay: qHTS Assay for Inhibitors and Substrates of Cytochrome P450 2C19 (AID 899; active = well fitted curve in the direction sought with a large enough effect; an effect the other way counts as inactive or inconclusive; also: nearly all actives have a fitted effect of over 60% in size; also: potency is read from the fitted curve at half-maximal effect; as to activity, negative = inhibition: % is scaled to controls: 0 for no effect and ±100 for the full control effect); conditions: recombinant CYP2C19, luciferin-H EGE luminescence; series mostly up to 11.4 µM
Chain of Cytochrome P450 2C19 (Homo sapiens) (P33261 whole entry, looked up): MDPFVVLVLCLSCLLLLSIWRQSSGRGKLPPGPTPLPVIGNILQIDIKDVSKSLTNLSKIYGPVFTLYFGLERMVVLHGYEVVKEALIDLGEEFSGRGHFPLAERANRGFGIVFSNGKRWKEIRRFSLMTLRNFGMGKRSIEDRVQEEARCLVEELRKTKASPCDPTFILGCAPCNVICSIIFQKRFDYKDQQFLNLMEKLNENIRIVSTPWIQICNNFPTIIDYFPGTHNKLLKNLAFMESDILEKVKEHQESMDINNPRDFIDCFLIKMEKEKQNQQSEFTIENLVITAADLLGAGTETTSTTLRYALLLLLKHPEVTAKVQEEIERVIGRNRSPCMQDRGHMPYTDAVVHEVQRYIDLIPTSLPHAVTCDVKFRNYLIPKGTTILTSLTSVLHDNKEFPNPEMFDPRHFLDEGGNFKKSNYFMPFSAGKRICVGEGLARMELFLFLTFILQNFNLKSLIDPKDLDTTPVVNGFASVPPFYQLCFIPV
Procedure, shortened: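 NADPH-dependent conversion of Luciferin-H EGE (10uM, at KM) by 5nM enzyme in 50mM KPO4, 60 min at 37C following 10 min compound preincubation. Stopped with luciferin detection buffer; luminescence read after 20 min.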

[10] = biological target: Cytochrome P450 2D6 (Homo sapiens) (UniProt P10635); assay: qHTS Assay for Inhibitors and Substrates of Cytochrome P450 2D6 (AID 891; active = well fitted curve in the direction sought with a large enough effect; an effect the other way counts as inactive or inconclusive; also: potency is read from the fitted curve at half-maximal effect; nearly all actives have a fitted effect of over 60% in size); conditions: recombinant CYP2D6, luciferin-ME EGE luminescence; series mostly up to 11.4 µM
Chain of Cytochrome P450 2D6 (Homo sapiens) (P10635 whole entry, looked up): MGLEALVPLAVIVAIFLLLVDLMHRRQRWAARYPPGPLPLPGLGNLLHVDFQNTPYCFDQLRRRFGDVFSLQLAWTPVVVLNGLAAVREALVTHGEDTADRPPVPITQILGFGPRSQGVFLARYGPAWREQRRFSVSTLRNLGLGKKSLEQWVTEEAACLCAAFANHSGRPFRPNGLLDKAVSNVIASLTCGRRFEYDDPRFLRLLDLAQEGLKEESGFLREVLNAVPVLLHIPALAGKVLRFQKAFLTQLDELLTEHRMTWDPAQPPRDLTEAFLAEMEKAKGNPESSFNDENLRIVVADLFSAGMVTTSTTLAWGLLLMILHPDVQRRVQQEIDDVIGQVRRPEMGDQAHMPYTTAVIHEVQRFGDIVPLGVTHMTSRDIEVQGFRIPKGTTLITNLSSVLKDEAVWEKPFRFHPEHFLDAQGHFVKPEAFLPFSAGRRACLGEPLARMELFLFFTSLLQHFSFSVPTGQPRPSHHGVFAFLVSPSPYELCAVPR
Procedure, shortened: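 Human CYP2D6 (5 nM) with 30 uM Luciferin-ME EGE (at Km) in 100 mM KPO4, compound preincubated 10 min, then NADPH regeneration system for 60 min at room temperature. Luciferin read by luminescence; normalized to 1.43 uM quinidine.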

[11] = qHTS Assay for Identification of Small Molecule Agonists for Hypoxia Response Element Signaling Pathway (AID 914; active = well fitted activation curve with a large enough effect in the signal ratio, with a control signal flat, not every such curve was filed as active; the % refers to the signal ratio; also: % of control where 0% means no effect); conditions: ME-180 (cervical carcinoma) HRE-bla reporter, beta-lactamase ratio, CoCl2, 17 h; activation: stronger effect = higher value
Procedure, shortened: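 HRE-bla ME-180 cells with beta-lactamase reporter under hypoxia response element, compounds with EC50 CoCl2 for 17 hours at 37 C. CCF4 substrate, 460nm/530nm emission ratio gave %Activity; AC50 from titration series.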

[12] = biological target: Cytochrome P450 3A4 (Homo sapiens) (UniProt P08684); assay: qHTS Assay for Inhibitors and Substrates of Cytochrome P450 3A4 (AID 884; active = well fitted curve in the direction sought with a large enough effect; an effect the other way counts as inactive or inconclusive; also: potency is read from the fitted curve at half-maximal effect; nearly all actives have a fitted effect of over 50% in size); conditions: recombinant CYP3A4, Luciferin-PPXE luminescence; series mostly up to 57.1 µM
Chain of Cytochrome P450 3A4 (Homo sapiens) (P08684 whole entry, looked up): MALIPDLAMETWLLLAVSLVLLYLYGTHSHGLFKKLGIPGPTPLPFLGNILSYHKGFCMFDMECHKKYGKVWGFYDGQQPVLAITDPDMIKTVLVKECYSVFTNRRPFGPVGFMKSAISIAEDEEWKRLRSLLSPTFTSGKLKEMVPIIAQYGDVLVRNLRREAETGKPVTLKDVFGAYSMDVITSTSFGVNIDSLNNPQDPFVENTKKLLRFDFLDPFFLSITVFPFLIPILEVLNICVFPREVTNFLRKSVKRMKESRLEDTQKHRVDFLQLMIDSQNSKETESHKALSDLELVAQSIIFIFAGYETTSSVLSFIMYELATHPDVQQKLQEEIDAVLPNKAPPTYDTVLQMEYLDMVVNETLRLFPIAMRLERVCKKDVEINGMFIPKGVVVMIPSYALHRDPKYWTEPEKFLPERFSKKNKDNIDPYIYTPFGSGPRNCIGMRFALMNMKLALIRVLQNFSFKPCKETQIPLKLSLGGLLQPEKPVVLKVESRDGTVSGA
Procedure, shortened: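 20 nM human CYP3A4 with 25 uM Luciferin-PPXE (at KM) in 200 mM KPO4, preincubated 10 min with compound; NADPH regeneration started a 60 min RT reaction. Luciferin detected by luminescence, normalized to 57 uM ketoconazole as full inhibition.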

[13] = biological target: Cytochrome P450 3A4 (Homo sapiens) (UniProt P08684); assay: qHTS Assay for Activators of Cytochrome P450 3A4 (AID 885; active = well fitted curve in the direction sought with a large enough effect; an effect the other way counts as inactive or inconclusive; also: nearly all actives have a fitted effect of over 65% in size); conditions: recombinant CYP3A4, Luciferin-PPXE luminescence, 60 min; series mostly up to 11.4 µM
Procedure, shortened: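 20nM CYP3A4 + 25uM Luciferin-PPXE (=KM), 200mM KPO4; cpd 10 min RT; NADPH regen, 60 min RT; stop w/ detection buffer, 20 min; luminescence. Normalized to 57 uM ketoconazole.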

| SMILES | Potency [1] | activity change, negative = inhibition [2] [%] | Potency [3] | activity, negative = inhibition [4] [%] | Potency [5] [µM] | Potency [6] [µM] | Potency [7] | Potency [8] | Potency [9] | activity change, negative = inhibition [3] | Potency [10] | activation [11] [%] | Potency [12] | Potency [13] |
| --- | --- | --- | --- | --- | --- | --- | --- | --- | --- | --- | --- | --- | --- | --- |
| O=C(O)/C(=C\c1ccncc1)c1cccc2ccccc12 | > 11.4 µM | -1.57 | 3.98 µM (active) | 7.21 | > 46 | > 9.22 | inactive | inactive | 2.51 µM (active) |  |  |  |  |  |
| Oc1c([C@H](Nc2ccccn2)c2ccccc2)ccc2cccnc12 | > 11.4 µM | -3.08 |  | 15.1 | > 46 | > 9.22 | inactive | inactive |  | -21.9% [at 2.29 µM] | 0.316 µM (active) |  |  |  |
| CCCC1c2c(ccc3ccccc23)Oc2ccc3ccccc3c21 | > 11.4 µM | 11 | 0.631 µM (active) | 10.6 | > 46 | > 9.22 | inactive | inactive | 0.631 µM (active) |  |  |  |  |  |
| C[C@@]12CC[C@H]3[C@H](CC=C4C[C@@H](O)CC[C@@]43C)[C@@H]1CC[C@@H]2N(CCO)CCO | > 11.4 µM | -4.05 | inactive | 18.7 | > 46 | > 9.22 | inactive | inactive |  |  |  | 9.1 |  |  |
| Clc1ccc2c(NCCNC3CCCCC3)ccnc2c1 | > 11.4 µM | 5.59 |  | 3.49 | > 46 | > 9.22 | inactive | inactive |  | -10.2% [at 2.29 µM] | 3.16 µM (active) |  |  |  |
| O=C(O)C[C@H](NC(=O)CP(=O)(O)O)C(=O)O.[NH-][C@@H]1CCCC[C@@H]1[NH-].[Pt] | > 11.4 µM | -4.37 | inactive | -12 | > 46 | > 9.22 |  | inactive |  |  |  |  |  |  |
| O=[N+]([O-])c1ccc(CSCc2ccc(Cl)cc2)cc1 | > 11.4 µM | -19.3 | 3.98 µM (active) | 11.6 | > 46 | > 9.22 | inactive | inactive | 0.398 µM (active) |  |  |  |  |  |
| Cc1[nH]n(-c2ccc(S(=O)(=O)O)cc2)c(=O)c1N=Nc1ccccc1 | > 11.4 µM | -16.3 | inactive | -16.2 | > 46 | > 9.22 | inactive | inactive | inactive |  |  | 27.8 |  |  |
| CN(C)c1ccc(-c2nc(Nc3ccncc3)c3ccccc3n2)cc1 | 3.67 µM (active) | -10.7 | 0.501 µM (active) | -28.2 | > 46 | > 46 |  | inactive |  |  |  |  | 7.94 µM (active) | inactive |
| CC(C)(C)NCC[C@@H](O)c1cc(C(F)(F)F)nc2c(C(F)(F)F)cccc12 | > 11.4 µM | 9.95 |  | -4.67 | > 46 | > 9.22 | inactive | inactive |  | -9.9% [at 2.29 µM] | 0.316 µM (active) |  |  |  |
| CN(C)c1ccc(C(=C2C=CC(=[N+](C)C)C=C2)c2c(O)c(S(=O)(=O)O)cc3cc(S(=O)(=O)O)ccc23)cc1 | > 11.4 µM | 3.1 | 3.98 µM (active) | 4.39 | > 46 | > 9.22 | inactive | inactive | inactive |  |  |  |  |  |
| C[C@H](CN(C)C)C(O)(c1ccccc1)c1ccccc1 | > 11.4 µM | -8.88 | inactive | 8.39 | > 46 | > 9.22 | inactive | inactive | inactive |  |  |  |  |  |
| C[C@H](NC(=O)c1ccc(Cl)c(Cl)c1)c1ccc(-c2ccccc2)cc1 | > 11.4 µM | -14.7 | 0.631 µM (active) | -12.5 | > 46 | > 9.22 | inactive | inactive | 1.26 µM (active) |  |  |  |  |  |
| O=C(O)c1ccccc1N[C@H](c1ccccc1)c1ccc2cccnc2c1O | > 11.4 µM | 0.796 | 1.58 µM (active) | -21.5 | > 46 | > 9.22 | inactive | inactive | 3.98 µM (active) |  |  |  |  |  |
| CCN(Cc1cc(Cl)cc(C)c1O)Cc1c(O)ccc2ccccc12 | > 11.4 µM | -8.15 | 1 µM (active) | 1.25 | > 46 | > 9.22 | inactive | inactive | 1.26 µM (active) |  | 1.26 µM (active) |  |  |  |
| Clc1ccc(Cl)c(SCCCN2CCNCC2)c1 | > 11.4 µM | 3.23 | 0.501 µM (active) | -0.882 | > 46 | > 9.22 | inactive | inactive |  |  | 2.51 µM (active) |  |  |  |
